Here are results for 7 compounds from PubChem BioAssay (EPA / NIEHS).

The nature of test [1]: ATG_CMV_CIS: Attagene CIS-FACTORIAL HepG2 Assay for human CMV (Internal Marker) (AID 2282928).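 Note: endpoint acts as a background internal control marker rather than a target.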 The settings on record: HepG2 CMV promoter reporter, transcription factor profiling; actives raise or lower the signal. The gist of the method: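 24 h chemical treatment, HepG2 with transient multi-reporter transfection; RNA → oligo(dT) RT → PCR → 6-FAM extension → HpaI digest → CE fluorescence. Bidirectional fit, DMSO negative control.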

A short description of test [2]: ATG_ISRE_CIS: Attagene CIS-FACTORIAL HepG2 Assay for human Interferon Regulatory Factor 1 (IRF1) binding to an Interferon-Stimulated Response Element (ISRE) (AID 2282948). As to conditions: HepG2 ISRE cis-reporter (Attagene), mRNA transcription readout; actives raise or lower the signal. The method in brief:
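Multiplexed mRNA reporter readout in human liver HepG2 cells: cis-element-driven reporters transfected, compound added for 24 h, transcripts amplified, fluorescently labelled and sized by capillary electrophoresis; curve fitting bidirectional against DMSO.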

Test [3] can be described thus: ATG_M_32_CIS: Attagene CIS-FACTORIAL HepG2 Assay for M32 Transcription Factor (Internal Marker) (AID 2282949).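 Note: background control marker of the multiplexed CIS panel rather than a real target.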 The settings on record: HepG2 Attagene cis-factorial M32 reporter, mRNA; actives raise or lower the signal. The gist of the method:
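HepG2 human liver cells transiently transfected with cis-promoter-driven multiple reporter transcription units, dosed 24 h. Reporter mRNA quantified by RT-PCR, FAM-labelled primer extension, HpaI digest and capillary electrophoresis; bidirectional fit versus DMSO baseline.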

Test [4] deals with Hepatocyte nuclear factor 6 (Homo sapiens) (UniProt Q9UBC0). Briefly: ATG_HNF6_CIS: Attagene CIS-FACTORIAL HepG2 Assay for human Hepatocyte Nuclear Factor 6 (HNF6) (AID 2282952). As to conditions: HepG2 Attagene cis-factorial HNF6 reporter transcription; actives raise or lower the signal. The gist of the method: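 Activity values derive from bidirectional fitting against DMSO of reporter mRNA levels, measured by capillary electrophoresis of labelled RT-PCR products from HepG2 cells exposed 24 h.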
Sequence of Hepatocyte nuclear factor 6 (Homo sapiens) (Q9UBC0 whole entry, looked up): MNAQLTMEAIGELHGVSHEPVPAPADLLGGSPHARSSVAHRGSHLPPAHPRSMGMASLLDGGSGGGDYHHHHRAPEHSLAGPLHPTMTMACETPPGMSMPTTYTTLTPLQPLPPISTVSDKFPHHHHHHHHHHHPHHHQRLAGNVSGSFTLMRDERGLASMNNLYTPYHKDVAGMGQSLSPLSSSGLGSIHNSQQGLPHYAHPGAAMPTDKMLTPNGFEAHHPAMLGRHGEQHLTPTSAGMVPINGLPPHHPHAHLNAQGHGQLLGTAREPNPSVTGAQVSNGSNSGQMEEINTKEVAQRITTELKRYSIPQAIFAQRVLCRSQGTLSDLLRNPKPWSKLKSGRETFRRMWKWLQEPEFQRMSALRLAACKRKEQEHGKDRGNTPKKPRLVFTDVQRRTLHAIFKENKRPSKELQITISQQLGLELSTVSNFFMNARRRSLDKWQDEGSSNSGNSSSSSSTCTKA

Test [5] concerns the target Heat shock factor protein 1 (Homo sapiens) (UniProt Q00613). The test can be described thus: ATG_HSE_CIS: Attagene CIS-FACTORIAL HepG2 Assay for human Heat Shock Transcription Factor 1 (HSE) (AID 2282953). The settings on record: HepG2 HSE cis-reporter, Attagene RNA transcription; actives raise or lower the signal. The method in brief:
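After a 24 h incubation with test chemical, transfected HepG2 cells were harvested for RNA; reporter transcripts were measured by RT-PCR and capillary electrophoresis. Values reflect gain or loss of signal relative to DMSO.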

The nature of test [6]: ATG_RORE_CIS: Attagene CIS-FACTORIAL HepG2 Assay for human RAR-related Orphan Receptor Element (RORE) (AID 2282959). The settings on record: HepG2 Attagene cis-factorial RORE reporter, mRNA; actives raise or lower the signal. The method in brief:
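Cells were HepG2 carrying transfected cis-regulated reporter constructs, dosed for 24 hours. Total RNA was reverse-transcribed and reporter cDNA amplified, fluorescently labeled and sized by capillary electrophoresis. Activity was fitted bidirectionally relative to DMSO.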

Test [7] is described as follows: ATG_TA_CIS: Attagene CIS-FACTORIAL HepG2 Assay for human TA Basal Promoter (AID 2282964). The settings on record: HepG2 Attagene CIS-factorial TA basal promoter reporter; actives raise or lower the signal. The method in brief: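 Multiplexed mRNA reporter assay, HepG2, 24 h. Reporter cDNA amplified, 6-FAM primer-extended, HpaI-cut, CE-sized; DMSO = negative control and baseline.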

Test [8] can be described thus: ATG_TCF_b_cat_CIS: Attagene CIS-FACTORIAL HepG2 Assay for human T-Cell-Factor with beta-catenin (TCF/b-cat) (AID 2282965). The settings on record: HepG2 TCF/beta-catenin cis-reporter transcription, actives raise or lower the signal. The method in brief: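 In this cis-format system, transfected HepG2 cells report endogenous transcription factor activity. Readout after 24 h exposure is reporter transcript abundance from RT-PCR and capillary electrophoresis, analysed for gain or loss of signal versus DMSO.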

A short description of test [9]: ATG_TAL_CIS: Attagene CIS-FACTORIAL HepG2 Assay for human TAL Basal Promoter (AID 2282966).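 Note: background control endpoint measuring basal TAL promoter reporter mRNA not a specific factor.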 The settings on record: HepG2 Attagene cis-factorial TAL promoter reporter; actives raise or lower the signal. The gist of the method: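 Transiently transfected HepG2 (cis-regulated reporter units), 24 h treatment, mRNA read by fluorescent CE after RT-PCR; bidirectional fit, DMSO baseline.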

The nature of test [10]: ATG_TGFb_CIS: Attagene CIS-FACTORIAL HepG2 Assay for human Transforming Growth Factor (TGF) (AID 2282967). As to conditions: HepG2 Attagene CIS TGFb reporter, mRNA transcription; actives raise or lower the signal. The method in brief: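 Transcript-level reporter readout: HepG2 transfectants, 24 h exposure, RNA to cDNA, reporter-specific PCR, fluorescent primer extension, capillary sizing against ROX standards. Gain- or loss-of-signal relative to DMSO.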

A short description of test [11]: ATG_VDRE_CIS: Attagene CIS-FACTORIAL HepG2 Assay for human Vitamin D Receptor Element (VDRE) (AID 2282968). As to conditions: HepG2 VDRE cis-reporter transcription, actives raise or lower the signal. The method in brief: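 Steps: transfect HepG2 with multiple reporter transcription units; dose chemicals 24 h; isolate RNA; RT-PCR; label with 6-FAM primer extension; HpaI digest; capillary electrophoresis. Curves fitted both directions against DMSO.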

The target in test [12] is X-box-binding protein 1 (Homo sapiens) (UniProt P17861). Briefly: ATG_Xbp1_CIS: Attagene CIS-FACTORIAL HepG2 Assay for human X-box Binding Protein 1 (XBP1) (AID 2282972). As to conditions: HepG2 XBP1 cis-element reporter, Attagene multiplex; actives raise or lower the signal. The method in brief:
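Multiplexed cis-reporter readout in transfected HepG2 liver cells. Exposure lasted 24 hours. Activity in either direction was fitted against DMSO as negative control and baseline.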

The target of test [13] is Transcriptional activator Myb (Homo sapiens) (UniProt P10242). Briefly: ATG_Myb_CIS: Attagene CIS-FACTORIAL HepG2 Assay for human Myeloblastosis (Myb) Proto-Oncogene Transcription Factor (AID 2282986). The settings on record: HepG2 Attagene CIS-FACTORIAL Myb reporter transcription; actives raise or lower the signal. The method in brief:
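Steps: transfect HepG2 with cis-regulated reporter units; dose with chemical for 24 h; isolate RNA, reverse-transcribe, PCR-amplify and FAM-label reporter sequences; digest with HpaI; resolve by capillary electrophoresis. Activity fitted in both directions relative to DMSO.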

Test [14] addresses Nuclear respiratory factor 1 (Homo sapiens) (UniProt Q16656). Briefly: ATG_NRF1_CIS: Attagene CIS-FACTORIAL HepG2 Assay for human Nuclear Respiratory Factor 1 (NRF1) Orphan Gene (AID 2282987). The settings on record: HepG2 NRF1 cis-element reporter, Attagene multiplex; actives raise or lower the signal. The method in brief:
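Fluorescence intensity of labelled reporter cDNA fragments, resolved by capillary electrophoresis, served as readout for NRF1 cis-element activity. Transiently transfected HepG2 cells were dosed for 24 hours; activity in either direction was fitted against DMSO negative control.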

For test [15], the target named is Myc proto-oncogene protein (Homo sapiens) (UniProt P01106). The test can be described thus: ATG_Myc_CIS: Attagene CIS-FACTORIAL HepG2 Assay for human Myelocytomatosis (Myc) Proto-Oncogene Transcription Factor (AID 2282990). As to conditions: HepG2, Attagene cis-reporter transcription factor activity; actives raise or lower the signal. The method in brief: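 DMSO-normalised, bidirectionally fitted reporter mRNA signal. HepG2 cells transfected with cis reporter constructs, treated 24 h; transcripts detected by RT-PCR, 6-FAM primer extension and CE.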
Sequence of Myc proto-oncogene protein (Homo sapiens) (P01106 whole entry, looked up): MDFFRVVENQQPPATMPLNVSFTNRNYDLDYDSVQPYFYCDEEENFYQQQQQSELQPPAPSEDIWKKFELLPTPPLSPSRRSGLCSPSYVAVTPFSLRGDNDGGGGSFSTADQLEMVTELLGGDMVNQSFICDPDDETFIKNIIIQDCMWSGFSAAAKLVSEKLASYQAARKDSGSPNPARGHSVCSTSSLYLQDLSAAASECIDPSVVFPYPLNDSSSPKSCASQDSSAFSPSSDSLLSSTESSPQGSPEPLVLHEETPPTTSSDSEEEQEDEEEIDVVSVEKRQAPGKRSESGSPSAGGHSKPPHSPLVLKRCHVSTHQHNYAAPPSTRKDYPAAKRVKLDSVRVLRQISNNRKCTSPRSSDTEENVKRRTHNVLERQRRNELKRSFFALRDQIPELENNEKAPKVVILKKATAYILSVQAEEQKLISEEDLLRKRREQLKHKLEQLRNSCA

Test [16] in a line: ATG_NF_kB_CIS: Attagene CIS-FACTORIAL HepG2 Assay for human Nuclear Factor Kappa B (NF-kB) (AID 2282991). As to conditions: HepG2 Attagene cis-factorial NF-kB reporter mRNA; actives raise or lower the signal. The method in brief: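 Endogenous transcription factor activity in HepG2 was captured via cis-regulated reporter constructs; after 24 h dosing, reporter mRNA was reverse-transcribed, amplified, fluorescently labelled and sized by capillary electrophoresis, with activity fitted bidirectionally relative to DMSO.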

A short description of test [17]: ATG_NRF2_ARE_CIS: Attagene CIS-FACTORIAL HepG2 Assay for human Nuclear Factor Erythroid 2 Related Factor 2 (NFR2) response to Antioxidant Response Elements (ARE) (AID 2282992). As to conditions: HepG2 Attagene ARE/NRF2 reporter, transcription factor activity; actives raise or lower the signal. The gist of the method: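 Endogenous transcription factor activity in human liver HepG2 cells is tracked via a cis-element-driven reporter within a multiplexed set. mRNA induction is read by RT-PCR and capillary electrophoresis after 24 h, with DMSO as baseline.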

Test [18] in a line: ATG_Oct_MLP_CIS: Attagene CIS-FACTORIAL HepG2 Assay for human Octamer-Binding Transcription Factor (Oct) (AID 2282993). As to conditions: HepG2 Attagene cis-factorial Oct reporter, mRNA; actives raise or lower the signal. The gist of the method: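 Cells of the HepG2 line express promoter-controlled reporter sequences whose mRNA levels, after 24 h treatment, are measured by RT-PCR and capillary electrophoresis. Increases and decreases are scored relative to DMSO.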

Test [19] has as its target Cellular tumor antigen p53 (Homo sapiens) (UniProt P04637). Briefly: ATG_p53_CIS: Attagene CIS-FACTORIAL HepG2 Assay for human p53 Transcription Factor (AID 2282994). As to conditions: HepG2 p53 cis-element reporter, Attagene mRNA; actives raise or lower the signal. The method in brief:
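Steps: transfect HepG2 with multiplexed cis reporter constructs; dose chemicals 24 h; extract RNA, reverse-transcribe, PCR-amplify reporter sequences; FAM-label, HpaI-digest, resolve fragments by CE. Activity fitted both directions relative to DMSO.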

In test [20] the target is Signal transducer and activator of transcription 3 (Homo sapiens) (UniProt P40763). The test can be described thus: ATG_STAT3_CIS: Attagene CIS-FACTORIAL HepG2 Assay for human Signal Transducer and Activator of Transcription 3 (STAT3) (AID 2282963). As to conditions: HepG2, Attagene cis-factorial STAT3 reporter transcription; actives raise or lower the signal. The method in brief:
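HepG2, MRTU-transfected, 24 h dosing. RNA → RT → PCR → FAM label → HpaI → CE. Bidirectional fit vs DMSO.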

SMILES strings stand for the structures. Calls of active or inactive are those of the source. Rule for the calls: active = hit-call score of the fitted dose curve at least 0.9, where 1 is the maximum; inactive = score below 0.9.

Sequence of X-box-binding protein 1 (Homo sapiens) (P17861 whole entry, looked up): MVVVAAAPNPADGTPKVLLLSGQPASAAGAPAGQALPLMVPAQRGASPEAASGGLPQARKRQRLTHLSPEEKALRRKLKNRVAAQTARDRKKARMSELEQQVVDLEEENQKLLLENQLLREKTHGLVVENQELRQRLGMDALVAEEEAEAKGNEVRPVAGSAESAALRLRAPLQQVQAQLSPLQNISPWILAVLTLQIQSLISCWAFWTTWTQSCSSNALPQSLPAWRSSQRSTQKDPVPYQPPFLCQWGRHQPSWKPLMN
Sequence of Cellular tumor antigen p53 (Homo sapiens) (P04637 whole entry, looked up, the tested form may be a part): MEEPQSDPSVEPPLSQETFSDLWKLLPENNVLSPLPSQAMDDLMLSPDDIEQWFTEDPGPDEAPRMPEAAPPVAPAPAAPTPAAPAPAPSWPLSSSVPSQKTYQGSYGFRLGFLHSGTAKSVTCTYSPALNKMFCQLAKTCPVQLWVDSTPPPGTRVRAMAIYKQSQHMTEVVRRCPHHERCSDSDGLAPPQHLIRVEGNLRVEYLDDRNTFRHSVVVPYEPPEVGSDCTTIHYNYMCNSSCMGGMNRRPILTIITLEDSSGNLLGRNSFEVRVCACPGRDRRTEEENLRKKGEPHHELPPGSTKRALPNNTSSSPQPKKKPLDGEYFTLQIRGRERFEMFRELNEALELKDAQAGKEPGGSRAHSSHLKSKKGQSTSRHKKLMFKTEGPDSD
Sequence of Nuclear respiratory factor 1 (Homo sapiens) (Q16656 whole entry, looked up, the tested form may be a part): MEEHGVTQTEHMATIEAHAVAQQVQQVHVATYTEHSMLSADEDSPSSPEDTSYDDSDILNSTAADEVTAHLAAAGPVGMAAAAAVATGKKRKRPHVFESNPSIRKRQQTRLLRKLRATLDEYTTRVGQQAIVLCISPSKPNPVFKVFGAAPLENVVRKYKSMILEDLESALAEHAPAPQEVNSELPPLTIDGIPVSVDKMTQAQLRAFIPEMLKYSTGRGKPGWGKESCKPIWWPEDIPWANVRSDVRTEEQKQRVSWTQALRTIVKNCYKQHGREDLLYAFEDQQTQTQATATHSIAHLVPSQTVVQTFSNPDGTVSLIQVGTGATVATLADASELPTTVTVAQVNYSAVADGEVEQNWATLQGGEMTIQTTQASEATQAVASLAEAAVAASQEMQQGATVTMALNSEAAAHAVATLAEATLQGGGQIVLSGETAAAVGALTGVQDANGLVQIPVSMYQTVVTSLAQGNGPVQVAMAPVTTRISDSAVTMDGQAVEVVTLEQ
Sequence of Signal transducer and activator of transcription 3 (Homo sapiens) (P40763 whole entry, looked up): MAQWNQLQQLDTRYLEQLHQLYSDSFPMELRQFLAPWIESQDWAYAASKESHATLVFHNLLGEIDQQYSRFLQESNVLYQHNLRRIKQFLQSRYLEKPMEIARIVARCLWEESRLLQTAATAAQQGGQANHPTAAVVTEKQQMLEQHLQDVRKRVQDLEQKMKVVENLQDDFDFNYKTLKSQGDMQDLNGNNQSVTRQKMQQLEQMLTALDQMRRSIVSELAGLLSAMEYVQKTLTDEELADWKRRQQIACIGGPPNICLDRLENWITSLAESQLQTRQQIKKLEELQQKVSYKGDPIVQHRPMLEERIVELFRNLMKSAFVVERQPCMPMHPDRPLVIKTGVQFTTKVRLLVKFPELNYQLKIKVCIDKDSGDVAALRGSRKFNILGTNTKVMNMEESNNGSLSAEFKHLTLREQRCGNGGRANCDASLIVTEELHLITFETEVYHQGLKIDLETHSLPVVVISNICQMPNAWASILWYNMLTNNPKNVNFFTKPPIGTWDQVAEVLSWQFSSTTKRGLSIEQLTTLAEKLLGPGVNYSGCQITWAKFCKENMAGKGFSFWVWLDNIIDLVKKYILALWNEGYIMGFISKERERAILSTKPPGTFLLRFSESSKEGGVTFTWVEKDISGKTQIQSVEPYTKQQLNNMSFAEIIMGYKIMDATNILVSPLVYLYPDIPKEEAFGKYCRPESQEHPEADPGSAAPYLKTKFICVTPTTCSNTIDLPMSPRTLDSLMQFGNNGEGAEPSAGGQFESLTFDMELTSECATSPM
Sequence of Transcriptional activator Myb (Homo sapiens) (P10242 whole entry, looked up): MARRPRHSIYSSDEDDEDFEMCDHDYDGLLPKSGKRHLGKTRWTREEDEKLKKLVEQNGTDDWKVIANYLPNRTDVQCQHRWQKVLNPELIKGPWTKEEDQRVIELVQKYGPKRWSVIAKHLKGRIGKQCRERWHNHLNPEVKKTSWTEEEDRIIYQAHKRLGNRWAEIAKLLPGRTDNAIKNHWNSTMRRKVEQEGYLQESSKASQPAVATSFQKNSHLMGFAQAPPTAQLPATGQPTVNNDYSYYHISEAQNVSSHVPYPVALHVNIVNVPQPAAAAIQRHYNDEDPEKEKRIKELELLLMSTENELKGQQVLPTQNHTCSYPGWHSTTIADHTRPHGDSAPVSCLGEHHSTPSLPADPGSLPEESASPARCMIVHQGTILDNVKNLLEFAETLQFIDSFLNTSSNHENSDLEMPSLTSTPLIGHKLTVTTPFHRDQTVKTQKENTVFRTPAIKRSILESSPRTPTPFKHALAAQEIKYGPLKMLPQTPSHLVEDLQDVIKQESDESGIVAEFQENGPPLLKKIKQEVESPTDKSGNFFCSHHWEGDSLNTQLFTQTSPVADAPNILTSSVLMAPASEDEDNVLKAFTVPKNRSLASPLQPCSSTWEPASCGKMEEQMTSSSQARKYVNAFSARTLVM
Sequence of Heat shock factor protein 1 (Homo sapiens) (Q00613 whole entry, looked up): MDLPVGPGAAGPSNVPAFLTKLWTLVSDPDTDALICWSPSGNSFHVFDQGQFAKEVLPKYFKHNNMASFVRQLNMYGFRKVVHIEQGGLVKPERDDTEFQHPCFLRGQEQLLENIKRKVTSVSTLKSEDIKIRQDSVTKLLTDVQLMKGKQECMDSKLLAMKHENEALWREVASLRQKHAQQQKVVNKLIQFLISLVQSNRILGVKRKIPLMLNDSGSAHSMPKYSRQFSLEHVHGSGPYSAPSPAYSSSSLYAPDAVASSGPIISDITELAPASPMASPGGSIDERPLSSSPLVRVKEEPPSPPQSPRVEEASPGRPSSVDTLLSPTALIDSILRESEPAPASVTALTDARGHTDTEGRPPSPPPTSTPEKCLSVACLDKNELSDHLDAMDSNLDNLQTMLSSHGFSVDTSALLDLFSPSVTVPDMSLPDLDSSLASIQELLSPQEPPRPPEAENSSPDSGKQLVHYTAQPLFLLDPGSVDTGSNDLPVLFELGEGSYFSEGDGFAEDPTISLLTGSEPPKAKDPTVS

Usually AC50 stands for the concentration at which the activity in the assay is half-maximal. In the case of `CC(=O)C=Cc1ccccc1`, the AC50 in test [1] was 128 µM (active); in test [2] it was 81.1 µM (active); in test [4], 179 µM (active); in test [5], 152 µM (active); in test [11], 100 µM (active); in [13], 128 µM (active). The AC50 in test [16] was 163 µM (active); in test [17] it was 56.5 µM (active); in test [18], 100 µM (active). Besides, the outcome in [3], in [6], in [7], in [8], in test [9] and in test [10] was inactive. Moreover, the outcome in test [12], in [14] and in [15] was inactive.

With `O=C1Nc2ccc(Cl)cc2C(c2ccccc2)=NC1O` (stereo not given), the outcome in [1], in test [3], in [5], in test [6], in [9] and in [10] was inactive. Further, the compound was called inactive in test [11], in test [12], in [13], in [15], in test [18] and in [19]. The AC50 in test [8] is 28.9 µM (active).

`Clc1ccc(-c2ccccc2)cc1`: the half-maximal activity concentration (AC50) is 139 µM (active) in test [1] and 149 µM (active) in test [17]. In addition, the outcome in test [2], in [3], in test [4], in test [5], in [6] and in test [8] was inactive. For the same compound, the call in [9], in test [10], in [11], in [12], in test [13] and in test [14] was inactive. Besides, the compound was classed as inactive in [15], in test [16], in [18] and in test [19].

Take `C[N+](C)=CCl`: the compound was called inactive in [1], in test [2], in test [3], in test [4], in [5] and in test [20]. The compound was classed as inactive in test [7], in [8], in test [9], in test [10], in test [11] and in test [12]. Further, the result in [13], in [14], in test [15], in [16], in test [17] and in test [18] was inactive.

On to `CN(C)C(=O)C(c1ccccc1)c1ccccc1`, for which the outcome in test [1], in [2], in test [3], in test [4], in test [5] and in test [6] was inactive. Moreover, the outcome in test [20], in [7], in [8], in test [9], in test [10] and in test [11] was inactive. The result in test [12], in test [13], in test [14], in test [15], in [16] and in test [17] was inactive. In addition, the call in [18] and in test [19] was inactive.

With `O=C(O)C(Br)Br`, the result in test [1], in [2], in test [3], in [4], in test [5] and in [6] was inactive. Also, the outcome in [20], in [7], in test [8], in [9], in [10] and in [11] was inactive. Also, the result in [12], in test [13], in test [14], in test [15], in test [16] and in [18] was inactive. The call in [19] was inactive. In test [17], the concentration at half-maximal activity (AC50) was 1.86 µM (active).

Turning to `CC=Cc1ccc2c(c1)OCO2`, the compound was classed as inactive in test [1], in test [2], in test [4], in test [5], in test [6] and in [20]. For the same compound, the result in [9], in test [11], in test [12], in test [13], in [14] and in test [15] was inactive. Further, the result in test [16], in test [17], in test [18] and in test [19] was inactive. Further, the AC50 was 80.8 µM (active) in test [8] and 0.0749 µM (active) in test [10].
